The text below walks through data of PubChem BioAssay (NCATS).

Test [1] is described as follows: AP1 Signaling Pathway (AID 357). Also: % is scaled to controls: 0 for no effect and ±100 for the full control effect. The note with it: ME-180 AP-1-bla reporter, EGF-induced, beta-lactamase ratio, 5 h; at 7.69 µM (top of the series) unless noted. In outline: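 Read-out was the 460nm/530nm emission ratio (excitation 405nm) after CCF4 loading for 2.5 hours at room temperature. Cells carried an AP-1-driven beta-lactamase reporter, were stimulated with EC50 EGF plus compound for 5 hours, and AC50 values came from titrations.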

The nature of test [2]: NFAT Signaling Pathway (AID 444).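 Also: carbachol stimulus at about its EC50 of 1 µM final; % is scaled to controls: 0 for no effect and ±100 for the full control effect.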 The conditions noted are these: Jurkat NFAT-bla M1, carbachol, beta-lactamase ratio, 5 h; at 7.69 µM (top of the series) unless noted. In outline: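 Jurkat cells with NFAT-driven β-lactamase reporter and co-expressed M1 receptor, stimulated with carbachol (final 1 uM, ~EC50), compound titration, 5 h at 37 °C. CCF4 loaded 1 h at RT; 460/530 nm ratio gave %activity and AC50.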

Test [3] in a line: Stat Signaling Pathway (AID 446).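 Also: ME-180 cervical cancer cells given 40 pM IL-6 alongside compound; SIE-controlled beta-lactamase reporter measured as 460/530 nm FRET emission ratio; % is scaled to controls: 0 for no effect and ±100 for the full control effect.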 The note with it: ME-180 SIE beta-lactamase reporter, IL-6 stimulated, 5 h; at 7.69 µM (top of the series) unless noted. In a few lines: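 ME-180 SIE-bla cells; overnight plating; cpd + IL-6 40 pM, 5 h, 37 C; LiveBLAzer 2.5 h RT; 460/530 nm emission ratio. Normalized to 300 pM IL-6 and 125 nM JAK inhibitor controls.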
Test [4] deals with Glucocorticoid receptor (Homo sapiens) (UniProt P04150). Nature of the test: GR-EFC Redistribution (AID 451; calls by dose curve; also: potency is read from the fitted curve at half-maximal effect). The conditions noted are these: CHO-K1 GR-EFC translocation, beta-gal luminescence, 2 h. In outline:
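CHO-K1 cells expressing nuclear EA and GR-ED fragments of b-gal; compounds titrated up to 46 uM final, 2 h at 37 C. GR nuclear translocation read as complemented b-gal luminescence after 1 h RT detection.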

Test [5] has as its target Mitogen-activated protein kinase 10 (Mus musculus) (UniProt Q61831). Briefly: JNK3 AlphaScreen Assay (AID 530).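 Also: kinase came from lysate of stimulated human HepG2 cells; signal reports phosphorylation of biotinylated GST-cJun 1-79 at Ser73 with 10 µM ATP; % is scaled to controls: 0 for no effect and ±100 for the full control effect.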 In a few lines:
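qHTS format: compounds tested as titrations against IL-1beta/TNF-alpha-activated HepG2 lysate JNK3 with biotin-GST-cJun substrate and 10 uM ATP at room temperature. Loss of anti-phospho-cJun AlphaScreen signal indicates inhibition.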
A general note: In Alpha technology, singlet oxygen from a donor bead excites a nearby acceptor bead.

The target of test [6] is 3',5'-cyclic-AMP phosphodiesterase 4B (Homo sapiens) (UniProt Q07343). Briefly: qHTS Assay for Inhibitors of PDE-IV (AID 607; active = well fitted activation curve with a large enough effect in the main read-out, with a control signal flat, not every such curve was filed as active; also: % of control where 0% means no effect). In a few lines: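 ACTOne HEK293 cells carry a modified cAMP-gated CNG channel and express endogenous PDE4; plated 1000 cells/well, compounds up to 22.9 uM final. Membrane-potential dye fluorescence (ex 535/em 590) was read; parental cells received 10 uM forskolin + 100 uM RO 20-1724.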
Background: In qHTS, concentration-response curves come from the screen itself.

Test [7] in a line: qHTS Assay for Lipid Storage Modulators (AID 1519; calls by dose curve). The note with it: Drosophila S3 cells, BODIPY lipid droplet/cell ratio, laser cytometry, cells loaded with oleic acid; for activity change, negative = inhibition: at 57.5 µM (top of the series). In a few lines: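 Cells seeded at 5,000 per well were treated with compounds over a concentration series and loaded with oleic acid (400 uM, as added). Lipid droplet fluorescence (488 nm excitation, 500-530 nm channel) was read by laser-scanning cytometry and normalized to 20 uM Triacsin C.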

Test [8] concerns the target Glucocorticoid receptor (Homo sapiens) (UniProt P04150). Briefly: GR-GFP Redistribution (AID 450;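 active = compounds whose dose series gives a full or clear partial fitted curve of increased nuclear translocation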; also: potency is read from the fitted curve at half-maximal effect). The conditions noted are these: U2OS GR-GFP nuclear translocation, laser cytometry, 2 h.
Test [9] has as its target Ubiquitin carboxyl-terminal hydrolase 1 (Homo sapiens) (UniProt O94782). Briefly: Inhibitors of USP1/UAF1: Pilot qHTS (AID 504865; active = well fitted inhibition curve with a large enough effect;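 also: rhodamine fluorescence freed from ubiquitin-rhodamine substrate followed over time; top concentration of the series differs between compounds; % is scaled to controls: 0 for no effect and ±100 for the full control effect; nearly all actives have a fitted effect of over 35% in size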). In outline: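 Deubiquitinase activity followed as kinetic rhodamine fluorescence release from 150 nM Ub-Rho. 1 nM USP1/UAF1 with compound, after 15 min room-temperature preincubation, in HEPES pH 7.8 buffer containing TCEP, EDTA, BSA and Tween-20.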

Test [10] deals with Cytochrome P450 1A2 (Homo sapiens) (UniProt P05177). Nature of the test: p450-cyp1a2 (AID 410; calls by dose curve; also: potency is read from the fitted curve at half-maximal effect). In a few lines: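 Inhibition was calculated relative to 57 uM furafylline (full inhibition). The reaction used human CYP1A2 at 20nM with Luciferin-ME at its Km, 100uM, driven by an NADPH-regenerating system for 60 min at room temperature.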
Setting [11] is: measured here: cell count channel max response.
Where [12] appears, read: measured here: lipid channel max response.

The structures appear in SMILES notation. Records with an inconclusive call do not appear. The source made the active and inactive calls. Unless noted, calls follow the shape of the dose curve; as a rule, active = well fitted curve in either direction with a large enough effect (not every such curve was filed as active); inconclusive = small, poorly fitted or top-dose-only effect, or another doubt; inactive = flat fitted curve, though single readings scatter. A value given as a limit tells only on which side of the number the result lay.

3',5'-cyclic-AMP phosphodiesterase 4B (Homo sapiens), sequence (Q07343 whole entry, looked up): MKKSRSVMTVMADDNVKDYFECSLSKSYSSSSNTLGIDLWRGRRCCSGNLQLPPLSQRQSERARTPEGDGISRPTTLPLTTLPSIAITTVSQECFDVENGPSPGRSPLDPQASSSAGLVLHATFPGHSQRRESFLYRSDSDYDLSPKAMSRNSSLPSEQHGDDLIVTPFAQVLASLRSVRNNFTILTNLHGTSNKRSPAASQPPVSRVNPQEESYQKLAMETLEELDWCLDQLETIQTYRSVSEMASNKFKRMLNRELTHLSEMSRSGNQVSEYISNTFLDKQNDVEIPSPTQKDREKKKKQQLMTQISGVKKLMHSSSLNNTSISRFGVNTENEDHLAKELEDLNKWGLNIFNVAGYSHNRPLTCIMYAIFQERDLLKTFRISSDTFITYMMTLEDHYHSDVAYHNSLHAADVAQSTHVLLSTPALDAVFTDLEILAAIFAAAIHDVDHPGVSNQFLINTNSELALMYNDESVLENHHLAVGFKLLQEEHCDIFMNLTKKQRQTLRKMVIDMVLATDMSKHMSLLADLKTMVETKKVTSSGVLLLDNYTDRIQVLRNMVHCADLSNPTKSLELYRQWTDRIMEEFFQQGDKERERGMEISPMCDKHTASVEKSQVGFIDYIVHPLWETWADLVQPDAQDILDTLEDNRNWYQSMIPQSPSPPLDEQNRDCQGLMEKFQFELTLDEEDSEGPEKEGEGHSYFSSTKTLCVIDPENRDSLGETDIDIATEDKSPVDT
Ubiquitin carboxyl-terminal hydrolase 1 (Homo sapiens), sequence (O94782 whole entry, looked up): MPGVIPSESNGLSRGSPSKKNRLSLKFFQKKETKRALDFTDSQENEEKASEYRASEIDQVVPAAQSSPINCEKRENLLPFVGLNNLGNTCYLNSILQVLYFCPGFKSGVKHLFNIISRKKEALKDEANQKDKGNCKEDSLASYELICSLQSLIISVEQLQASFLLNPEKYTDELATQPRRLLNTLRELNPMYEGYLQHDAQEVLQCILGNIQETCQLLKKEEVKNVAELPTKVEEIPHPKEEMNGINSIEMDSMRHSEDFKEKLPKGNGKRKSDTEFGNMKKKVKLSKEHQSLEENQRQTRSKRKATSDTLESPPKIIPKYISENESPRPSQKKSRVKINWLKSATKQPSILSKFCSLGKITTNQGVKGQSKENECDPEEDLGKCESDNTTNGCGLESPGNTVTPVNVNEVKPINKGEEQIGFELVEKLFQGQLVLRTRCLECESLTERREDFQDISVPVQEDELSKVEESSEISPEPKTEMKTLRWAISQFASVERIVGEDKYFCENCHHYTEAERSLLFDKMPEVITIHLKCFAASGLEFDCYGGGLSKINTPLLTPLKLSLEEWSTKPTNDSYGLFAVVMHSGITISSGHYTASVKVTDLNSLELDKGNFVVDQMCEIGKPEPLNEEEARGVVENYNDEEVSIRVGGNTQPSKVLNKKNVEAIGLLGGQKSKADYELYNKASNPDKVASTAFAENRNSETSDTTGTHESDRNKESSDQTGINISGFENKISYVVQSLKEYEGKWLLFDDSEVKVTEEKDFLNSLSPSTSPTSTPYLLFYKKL
Glucocorticoid receptor (Homo sapiens), sequence (P04150 whole entry, looked up, the tested form may be a part): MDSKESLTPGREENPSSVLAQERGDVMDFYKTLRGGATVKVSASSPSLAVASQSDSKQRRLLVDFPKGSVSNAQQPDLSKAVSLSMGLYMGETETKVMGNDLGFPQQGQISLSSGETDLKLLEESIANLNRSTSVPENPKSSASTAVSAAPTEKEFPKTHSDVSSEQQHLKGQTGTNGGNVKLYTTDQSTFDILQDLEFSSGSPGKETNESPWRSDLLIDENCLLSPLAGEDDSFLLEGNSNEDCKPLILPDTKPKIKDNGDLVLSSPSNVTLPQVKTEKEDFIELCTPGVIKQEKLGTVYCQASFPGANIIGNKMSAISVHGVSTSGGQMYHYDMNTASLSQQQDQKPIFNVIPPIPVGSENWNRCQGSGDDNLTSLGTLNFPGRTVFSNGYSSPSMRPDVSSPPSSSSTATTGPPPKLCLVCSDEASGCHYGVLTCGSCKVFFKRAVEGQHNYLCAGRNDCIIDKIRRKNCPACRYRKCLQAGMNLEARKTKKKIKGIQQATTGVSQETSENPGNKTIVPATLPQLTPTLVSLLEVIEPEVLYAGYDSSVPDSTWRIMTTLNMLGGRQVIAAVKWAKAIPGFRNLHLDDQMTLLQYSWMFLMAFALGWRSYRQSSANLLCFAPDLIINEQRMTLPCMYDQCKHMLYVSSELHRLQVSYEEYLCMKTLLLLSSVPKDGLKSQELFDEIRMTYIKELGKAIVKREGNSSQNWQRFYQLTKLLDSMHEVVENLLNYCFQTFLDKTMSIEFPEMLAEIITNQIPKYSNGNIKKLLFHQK
Cytochrome P450 1A2 (Homo sapiens), sequence (P05177 whole entry, looked up): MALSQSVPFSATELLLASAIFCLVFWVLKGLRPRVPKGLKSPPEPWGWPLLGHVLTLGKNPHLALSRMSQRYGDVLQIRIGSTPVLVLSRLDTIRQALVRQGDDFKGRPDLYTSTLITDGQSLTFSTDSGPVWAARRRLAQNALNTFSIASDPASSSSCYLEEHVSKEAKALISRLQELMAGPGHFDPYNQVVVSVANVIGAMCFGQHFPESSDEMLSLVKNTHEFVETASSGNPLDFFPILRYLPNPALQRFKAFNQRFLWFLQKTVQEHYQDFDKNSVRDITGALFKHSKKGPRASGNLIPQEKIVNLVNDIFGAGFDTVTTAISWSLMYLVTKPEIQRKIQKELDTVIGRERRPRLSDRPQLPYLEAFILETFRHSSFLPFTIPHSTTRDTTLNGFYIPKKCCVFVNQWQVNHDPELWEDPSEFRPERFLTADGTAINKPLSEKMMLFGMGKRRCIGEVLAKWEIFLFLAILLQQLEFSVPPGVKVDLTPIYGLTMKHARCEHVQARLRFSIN

In the case of `O=C(c1cnccn1)N1CCC2(CCN(Cc3ccncc3)CC2)CC1`, the activity change, negative = inhibition was -11.5% (inactive) in test [1], -19.7% (inactive) in [2] and 3.75% (inactive) in test [7]. For the same compound, the activity, negative = inhibition in test [3] was -8.42% (inactive). Moreover, in test [4], the Potency is > 46 µM (inactive). For the same compound, the Potency result in test [5] and in test [6] was “inactive” each time. Also, the max response in test [7] (setting [11]) was 2.59%; in test [7] (setting [12]) it was 8.61%.

`O=S(=O)(c1ccccc1)N1CCC2(CCN(c3ccncc3)CC2)CC1`: the activity change, negative = inhibition in [1] was 2.08% (inactive); in test [7], 3.52% (inactive). Besides, in test [3], the activity, negative = inhibition is 1.98% (inactive). Besides, the Potency in test [4] is > 46 µM (inactive). The Potency result in test [5] and in test [6] was “inactive” in each case. Besides, the values for the max response in test [7] (setting [11]) and in test [7] (setting [12]) were 9.97% and 17%, respectively.

`COc1ccc(Oc2ncc3nc(CCc4ccccc4)c(=O)n(C)c3n2)cc1`: the results for the activity change, negative = inhibition in [1], in test [2] and in test [7] were -17.4% (inactive), 2.43% (inactive) and -3.44% (inactive), respectively. In test [3], the activity, negative = inhibition is -11.3% (inactive). Besides, the Potency in [8] was > 9.22 µM (inactive); in [4], > 46 µM (inactive). The Potency entry in [5] is “inactive”. Moreover, the max response was determined as 9.28% in [7] (setting [11]) and 8.21% in test [7] (setting [12]).

On to `N#CCCn1c(=O)c(CCc2ccccc2)nc2cnc(N3CCOCC3)nc21`, for which the activity change, negative = inhibition in test [2] was -3.78% (inactive); in test [7], 4.17% (inactive). The activity, negative = inhibition in [3] was 26.7% (inactive). Further, the Potency in test [8] was > 9.22 µM (inactive); in test [4] it was > 46 µM (inactive). Moreover, in [5], the Potency result was “inactive”. Also, the values for the max response in test [7] (setting [11]) and in test [7] (setting [12]) were 19.8% and 22.7%, respectively.

Take `O=c1c(CCc2ccccc2)nc2cnc(N3CCOCC3)nc2n1C[C@H]1CCCO1`: the activity change, negative = inhibition in test [1] was -13.7% (inactive); in test [2], -4.34% (inactive); in [7], -15.5% (inactive). Further, the activity, negative = inhibition in [3] was -10.8% (inactive). The Potency in [8] was > 9.22 µM (inactive); in [4], > 46 µM (inactive). The Potency entry in [5] and in [6] was “inactive” throughout. The values for the max response in test [7] (setting [11]) and in test [7] (setting [12]) were -5.26% and -6.55%, respectively.

Turning to `CN(C)C(=O)c1ccc(-c2ccc3ncnc(NCc4cccnc4)c3c2)cc1`, the activity change, negative = inhibition in test [1] is -3.5% (inactive); in [2], 14% (inactive); in [7], 8.52% (inactive). For the same compound, in test [3], the activity, negative = inhibition is -1.99% (inactive). In addition, the Potency in test [8] and in test [4] was > 46 µM (inactive) in each case. Further, the Potency entry in [5], in [6] and in [9] was “inactive” in each case. For the same compound, the max response in test [7] (setting [11]) came to 9.7%; in test [7] (setting [12]), 16.7%.

Turning to `COc1ccc(CNc2ncnc3ccc(-c4ccc(C(=O)N(C)C)cc4)cc23)c(OC)c1`, the activity change, negative = inhibition in [1] was -13.6% (inactive); in test [2], 28.3% (inactive); in test [7] it was 1.13% (inactive). Also, the activity, negative = inhibition in test [3] was -9.48% (inactive). In addition, the Potency in test [8] and in [4] was > 46 µM (inactive) each time. The Potency entry in test [5] and in test [9] was “inactive” throughout. In addition, the max response in [7] (setting [11]) amounted to 11.2%; in [7] (setting [12]) it was 9.92%.

For the compound `COc1ccc(NC(=O)N2CCC3(CC2)CCN(C(=O)c2cc(C(F)(F)F)cc(C(F)(F)F)c2)CC3)cc1`, the results for the activity change, negative = inhibition in test [1] and in test [7] were -5.96% (inactive) and -8% (inactive), respectively. The activity, negative = inhibition in test [3] is -5.72% (inactive). In test [4], the Potency is > 46 µM (inactive). Also, the Potency result in test [5] and in [6] was “inactive” throughout. In addition, the results for the max response in [7] (setting [11]) and in test [7] (setting [12]) were 3.79% and -1.48%, respectively.

For `c1ccc(Nc2ncnc3ccc(-c4ccc5c(c4)OCO5)cc23)cc1`, the results for the Potency in [10], in test [8] and in [4] were 251 nM (active), > 46 µM (inactive) and > 46 µM (inactive), respectively. Further, the activity, negative = inhibition in test [3] is 8.5% (inactive). For the same compound, the Potency result in test [5] was “inactive”. For the same compound, the activity change, negative = inhibition in test [7] was 5.31% (inactive). The max response in test [7] (setting [11]) is -12.2%; in test [7] (setting [12]), -7.25%.

Regarding `Cc1cccc(CNc2ccnc(-c3cccc(NS(C)(=O)=O)c3)n2)c1`, the activity change, negative = inhibition in test [1] is -18.5% (inactive); in test [2] it was 9.66% (inactive); in test [7], 8.1% (inactive). In addition, the Potency in [8] and in test [4] was > 46 µM (inactive) in each case. Besides, the Potency result in test [5] and in test [6] was “inactive” each time. Besides, the max response was 4.58% in [7] (setting [11]) and -1.23% in [7] (setting [12]).

`CN(C)Cc1ccccc1-c1ccc2ncnc(NCc3cccs3)c2c1`: the activity change, negative = inhibition in [1] was 4.22% (inactive); in test [2] it was -20.1% (inactive); in [7], 7.62% (inactive). Moreover, the activity, negative = inhibition in test [3] is -19.4% (inactive). Further, the Potency in test [8] and in [4] was > 46 µM (inactive) in each case. The Potency result in [5] and in test [9] was “inactive” each time. Besides, the max response in test [7] (setting [11]) is -0.921%; in test [7] (setting [12]), 6.51%.

In the case of `O=c1c(-c2cc(F)cc(F)c2)nc2cnc(Oc3ccccc3)nc2n1C[C@H]1CCCO1`, the figures for the activity change, negative = inhibition in test [1], in test [2] and in [7] were -12.8% (inactive), -1.84% (inactive) and -6.47% (inactive), respectively. In test [3], the activity, negative = inhibition was -1.6% (inactive). In addition, the Potency in test [4] is > 46 µM (inactive). Also, the Potency entry in test [5] and in test [6] was “inactive” throughout. Besides, the values for the max response in [7] (setting [11]) and in [7] (setting [12]) were 13.2% and 10.1%, respectively.

Regarding `COc1ccccc1CN1CCC2(CC1)CCN(C(=O)c1cc(C(F)(F)F)cc(C(F)(F)F)c1)CC2`, the activity change, negative = inhibition in test [1] was -13.2% (inactive); in test [7] it was 0.332% (inactive). The activity, negative = inhibition in test [3] is -3.31% (inactive). Also, the Potency in test [4] was > 46 µM (inactive). Further, the Potency result in test [5] and in [6] was “inactive” throughout. Also, the values for the max response in test [7] (setting [11]) and in test [7] (setting [12]) were -5.08% and 1.32%, respectively.

`N#CCCn1c(=O)c(-c2ccc(Cl)cc2)nc2cnc(Oc3cccc(Cl)c3)nc21`: the activity change, negative = inhibition in test [1] is 23.4% (inactive); in test [2], 14.7% (inactive); in [7], 4.13% (inactive). For the same compound, the Potency is > 9.22 µM (inactive) in test [8] and > 46 µM (inactive) in test [4]. The Potency result in test [5] and in test [6] was “inactive” throughout. Besides, the results for the max response in test [7] (setting [11]) and in [7] (setting [12]) were 4.81% and 10.2%, respectively.

Turning to `COCCn1c(=O)c(-c2ccc(F)cc2)nc2cnc(Oc3ccc(OC)cc3)nc21`, the figures for the activity change, negative = inhibition in test [1], in [2] and in test [7] were -14.8% (inactive), 0.536% (inactive) and -18.7% (inactive), respectively. Also, the activity, negative = inhibition in [3] was -13.7% (inactive). Besides, the Potency was > 9.22 µM (inactive) in test [8] and > 46 µM (inactive) in test [4]. The Potency result in test [5] and in test [6] was “inactive” each time. The max response was -18.1% in [7] (setting [11]) and -27.4% in test [7] (setting [12]).
